Gal4-VP16 FLuc: VP16 counterscreen qHTS for inhibitors of ROR gamma transcriptional activity | Drosophila S2 Gal4-VP16 UAS-luciferase, luminescence, 20 h | Potency, µM (titrated, usually from 53.6 µM), inactives show at the highest dose activity, negative = inhibition, hits mostly inhibitors | hit rate 3.5% among 310,000 | AID 2546, 2010;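 also: Gal4-VP16 expression switched on by copper sulfate through the metallothionein promoter; potency is read from the fitted curve at half-maximal effect; nearly all actives have a fitted effect of over 50% in size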
DT40 TDP1 no CPT: qHTS for Inhibitors of human tyrosyl-DNA phosphodiesterase 1 (TDP1): qHTS in cells in absence of CPT | DT40 Tdp1-/- hTDP1 cells, no CPT, ATP luminescence, 48 h | Potency, µM (doses to about 46.2 µM), without a hit: at the highest dose activity change, negative = growth inhibition, usual class: inhibitors | hit rate 15% among 420,000 | AID 686978, 2013; also: potency is read from the fitted curve at half-maximal effect; nearly all actives have a fitted effect of over 55% in size
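Chicken DT40 Tdp1-/- cells stably complemented with human TDP1 were seeded at 400 cells/well with DMSO in place of 20 nM camptothecin. After compound pinning, cells grew at least 48 hr at 37 °C; viability read by CellTiter-Glo luminescence.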
ELG1 DNA repair: qHTS screen for small molecules that inhibit ELG1-dependent DNA repair in human embryonic kidney (HEK293T) cells expressing luciferase-tagged ELG1. HEK293T ELG1-luciferase reporter, luminescence, 16 h; DNA damage induced by 5-fluorouridine. Potency, µM (titrated, usually from 46.1 µM), inactives show top-dose activity change, negative = inhibition, most hits filed as inhibitors. hit rate 2.3% among 330,000; also: potency is read from the fitted curve at half-maximal effect; nearly all actives have a fitted effect of over 55% in size
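Cells (2,000 per well) received 5-fluorouridine plus test compound or DMSO and were incubated 16 hr at 37 °C, 5% CO2. Luciferase activity was read by luminescence 30 min after ONE-Glo addition; signal suppression marked inhibition of damage-induced ELG1 function.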
IL1B secr inh: qHTS for Inhibitors of Inflammasome Signaling: IL-1-beta AlphaLISA Primary Screen; hit rate 4.7% among 360,000; THP-1 LPS/ATP IL-1B secretion, AlphaLISA, 16 h; stronger effect = lower value; AID 743279, 2014; activity change, % at 57.5 µM; in the data active = activity change below about -50%; inconclusive = mostly about -30% to -49%
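THP-1 cells pretreated 1 hr with compounds (up to 57.5 uM final), then stimulated with LPS (250 ng/mL final) plus ATP (1.25 mM final); secreted IL-1B measured by AlphaLISA after 16 hr, decreased signal indicating inhibition.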
RORgamma inh: qHTS for inhibitors of ROR gamma transcriptional activity. Nuclear receptor ROR-gamma (Mus musculus), P51450. Drosophila S2 Gal4-RORgamma UAS-luciferase reporter, 20 h. Potency, µM (top dose mostly 53.6 µM), without a hit: at the highest dose activity change, negative = inhibition, hits mostly inhibitors. hit rate 5.4% among 310,000; also: potency is read from the fitted curve at half-maximal effect; nearly all actives have a fitted effect of over 60% in size
Target sequence (P51450 whole entry, looked up, the tested form may be a part): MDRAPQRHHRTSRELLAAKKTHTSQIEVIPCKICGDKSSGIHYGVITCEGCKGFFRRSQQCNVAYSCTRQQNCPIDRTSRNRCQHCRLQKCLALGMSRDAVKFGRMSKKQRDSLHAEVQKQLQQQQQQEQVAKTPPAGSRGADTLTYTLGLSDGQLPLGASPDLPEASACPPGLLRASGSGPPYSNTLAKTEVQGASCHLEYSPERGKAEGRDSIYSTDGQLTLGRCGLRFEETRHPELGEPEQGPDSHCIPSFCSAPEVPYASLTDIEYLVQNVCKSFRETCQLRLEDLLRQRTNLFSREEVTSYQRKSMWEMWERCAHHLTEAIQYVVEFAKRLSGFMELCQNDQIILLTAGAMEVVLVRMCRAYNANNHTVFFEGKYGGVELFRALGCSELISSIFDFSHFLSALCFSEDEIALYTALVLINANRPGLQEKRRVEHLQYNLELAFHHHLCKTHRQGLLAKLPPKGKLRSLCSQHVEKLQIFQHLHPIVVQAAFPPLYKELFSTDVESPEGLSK
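Luminescence from a UAS-regulated Photinus luciferase reporter in stably transfected Drosophila Schneider cells is measured; decreased signal marks ROR gamma inhibition. Fusion expression is induced by 700 uM copper sulfate for 20 hr.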
TDP1 cell CPT: qHTS for Inhibitors of human tyrosyl-DNA phosphodiesterase 1 (TDP1): qHTS in cells in presence of CPT | Potency, µM (doses to about 46.2 µM), for the others: at the highest dose activity change, negative = growth inhibition, actives largely listed as inhibitors | chicken DT40 Tdp1-/-;hTDP1 cells + 20 nM CPT, ATP luminescence, 48 h | AID 686979, 2013 | hit rate 12% among 420,000; also: potency is read from the fitted curve at half-maximal effect; nearly all actives have a fitted effect of over 55% in size
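Chicken DT40 Tdp1-/- cells complemented with human TDP1, 400 cells/well, exposed to compounds plus 20 nM camptothecin for at least 48 h at 37 C; viability read as ATP content by CellTiter-Glo luminescence.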
* = called active by the depositor; ? = inconclusive; . = not tested or not shown; ! = not confirmed by another sample; [ ] = remark or other dose. This is a sample that favours compounds with a hit; in the whole collection about 21% have one here. Unless noted, calls follow the shape of the dose curve; as a rule, active = well fitted curve in the direction sought with a large enough effect; inconclusive = small, poorly fitted or top-dose-only effect, or another doubt; inactive = no such curve, though single readings can be large; an effect the other way counts as inactive or inconclusive. % is scaled to controls: 0 for no effect and ±100 for the full control effect.

SMILES	Gal4-VP16 FLuc	DT40 TDP1 no CPT	ELG1 DNA repair	IL1B secr inh	RORgamma inh	TDP1 cell CPT
C#Cc1cccc2c1c(C(=O)c1ccc(Cn3c(C)nc4cnccc43)c(F)c1)cn2C(=O)N(C)C	4%	.	.	.	10%	.
CCCCCCC(C)(C)c1ccc([C@@H]2C[C@H](O)CC[C@@H]2CCCO)c(O)c1	?	3µM*	.	.	?	19µM*
C[C@@H]1C[C@@H]([C@H](O)CC2CC(=O)NC(=O)C2)C(=O)[C@@H](C)C1	0.0089µM*!	0.16µM*	0.29µM*	-58*	0.32µM*!	0.16µM*
C#C[C@]1(O)CCC2C3C(=O)C=C4C=CCC[C@]4(C)C3CC[C@@]21C (stereo partly specified)	.	?	.	-9	.	-23%
COc1ccc(NC(=O)CN2C3CCC2CC(O)(c2cccnc2)C3)cc1OC (stereo unspecified)	2%	-17%	-29%	-19	9%	-11%
Cc1cc(NC(=O)CCl)nn1C	?	15µM*	-16%	-101*	-11%	23µM*
COc1ccc(-c2cc(C(=O)N3CCC4(CC3)OCCO4)c3ccccc3n2)cc1	-27%	?	?	-12	?	?
CCC(C)(S(=O)(=O)CC)S(=O)(=O)CC	3%	-3%	.	.	11%	3%
CC(=O)C1CCC2(O)C3CCC4=CC(=O)CCC4(C)C3CCC12C (stereo unspecified)	.	-24%	.	6	.	-21%
C[C@@H]1C[C@H]2OC(=O)C3(CO3)[C@H]2[C@H](O)[C@]2(C)C(=O)C3OC3[C@@H]12 (stereo partly specified)	?	.	?	.	10µM*	.
Cc1nc2cc(F)ccc2n1C1CCN(Cc2nnnn2CCc2ccccc2)CC1	-18%	?	?	?	-15%	16µM*
COc1ccc(C#Cc2ccc3c(c2)O[C@H](CN(C)C(C)=O)[C@H](C)CN([C@@H](C)CO)S3(=O)=O)cc1	.	15µM*	.	22	.	23µM*
CCOC(=O)c1c(NC(=O)c2c(N)n(CCCOC)c3nc4ccccc4nc23)sc2c1CCCC2	?	?	16%	1	?	-4%
Cc1ccc(S(=O)(=O)N2CCCCC2)cc1NC(=O)CN1CC=C(c2ccccc2)CC1	5%	5.2µM*	-23%	?	41%	8.2µM*
CC(C)[C@H]1C(=O)N2CCC[C@H]2[C@]2(O)O[C@](NC(=O)[C@@H]3C[C@@H]4c5cccc6[nH]cc(c56)C[C@H]4N(C)C3)(C(C)C)C(=O)N12	.	19µM*	.	.	.	?
N=C1c2ccccc2CN1NC(=O)c1ccc(Br)cc1	8%	2%	13%	-102*	9%	-15%
O=c1[nH]c(=S)n(CCC2=CCCCC2)c(O)c1C=NC1CCN(Cc2ccccc2)CC1	-19%	?	-3%	0	20%	21µM*
CC1CC(Cl)CCC1C(=O)OC(C)(C)C (stereo unspecified)	4%	10%	.	.	0%	11%
CCOP(=O)(OCC)Oc1cc(C)c(N(C)C)c(C)c1	-3%	?	-2%	2	-1%	-29%
CS(=O)(=O)c1ccc(C2=C(CNC(=O)c3ccncc3)[C@H]3CC[C@@H](C2)N3Cc2ccccc2)cc1	.	-1%	.	-2	.	5%
COc1ccc(CC(=O)NC(=S)NNC(=O)COc2c(C)cccc2C)cc1	-22%	16µM*	-15%	22	13µM*	16µM*
COC12C(COC(N)=O)C3=C(C(=O)C(C)=C(N)C3=O)N1CC1C2N1C (stereo unspecified)	-14%	0.065µM*	?	6	-35%	0.052µM*
CC/C=C\C/C=C\C/C=C\C/C=C\C/C=C\CCCC(=O)NCCc1ccc(O)c(O)c1	-11%	.	.	.	8%	.

From PubChem
